The values below come from PubChem BioAssay (Tox21).

Unmarked numbers belong to inactive results. Records with an inconclusive call do not appear. Active and inactive are the calls of the source. Unless noted, the call rests on the fitted dose curve; in most records, active means well fitted curve in the direction sought with a large enough effect in the repeat runs; inconclusive means weak or mixed curves; inactive means no such curve, though single readings can be large; an effect the other way counts as inactive or inconclusive.

In assay [1] the target is Thyrotropin receptor (Homo sapiens) (UniProt P16473). The assay can be described thus: qHTS assay to identify small molecule antagonists of the thyroid stimulating hormone receptor (TSHR) signaling pathway (AID 1259385; calls by dose curve; further: nearly all actives have a fitted effect of over 20% in size). The gist of the method:
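TSHR-HEK293 cells were plated and held 18 h at 37C/5% CO2, then given compound plus Ro20-1724 and stimulated with TSH at 1.5 ng/mL final. After 30 min at room temperature, cAMP was detected with cAMP-d2/anti-cAMP-cryptate (1 h) by fluorescence.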
Background: In qHTS, concentration-response curves come from the screen itself.

Assay [2] can be described thus: qHTS assay to identify small molecule agonists of the estrogen receptor alpha (ER-alpha) signaling pathway in the presence of an antagonist - cell viability counter screen (AID 1259386).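 Further: series mostly up to about 92 µM; cells exposed to compounds for 22 h at 37 °C before the viability read; nearly all actives have a fitted effect of over 30% in size.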 Summed up:
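Viability counter screen using VM7Luc4E2 (full-length ER-alpha, four ERE-luciferase). The cells were treated with compounds alongside ICI-182,780 10.0nM for 22hr, and live-cell protease fluorescence was quantified with CellTiter-Fluor.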

Assay [3] has as its target Progesterone receptor (Homo sapiens) (UniProt P06401). The experiment in a line: qHTS assay to identify small molecule agonists of the progesterone receptor (PR) signaling pathway (AID 1346784; calls by dose curve; further: nearly all actives have a fitted effect of over 30% in size). The gist of the method:
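PR-UAS-bla HEK 293T cells (beta-lactamase reporter under UAS) in 2% charcoal-stripped FBS, dosed with 23 nL compound after 6 hr, incubated 16hr at 37C. LiveBLAzer B/G FRET substrate added, fluorescence read after 2 hours.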

For assay [4] the target is unchanged. The assay can be described thus: qHTS assay to identify small molecule antagonists of the progesterone receptor (PR) signaling pathway (AID 1346795; active means well fitted inhibition curve with a large enough effect in the signal ratio in the repeat runs, not every such curve was filed as active; the % refers to the signal ratio; further: potency means the concentration at half of the fitted maximal effect). Summed up:
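PR-UAS-bla HEK293T cells with beta-lactamase reporter under UAS control, in 2% charcoal-stripped FBS, treated with compounds plus 1 nM promegestone (R5020, final) for 16 hr at 37C. Read-out: FRET beta-lactamase substrate fluorescence after 2 hr at room temperature.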

A short description of assay [5]: qHTS assay to identify small molecule antagonists of the progesterone receptor (PR) signaling pathway - cell viability counter screen (AID 1346798). Further: nearly all actives have a fitted effect of over 50% in size. Further: potency means the concentration at half of the fitted maximal effect. On activity change, negative = cytotoxicity: series mostly up to about 92 µM. Summed up: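 PR-UAS-bla HEK293T cells, 3,000/well in 2% charcoal-stripped FBS medium, dosed with compounds plus R5020 agonist and incubated 16 h at 37C. Viability then measured in the same wells by CellTiter-Glo luminescence after 30 min at RT.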

The nature of assay [6]: qHTS assay to identify small molecule agonists of the progesterone receptor (PR) signaling pathway - cell viability counter screen (AID 1346799; calls by dose curve; further: nearly all actives have a fitted effect of over 45% in size). Summed up: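 Counter screen in the PR-UAS-bla HEK293T wells (2% charcoal-stripped FBS, 16 h compound exposure at 37 C) after the bla read. CellTiter-Glo added, 30 min at room temperature, luminescence read as cell viability.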
A short description of assay [7]: qHTS assay to identify small molecule antagonists of the TGF-beta/Smad signaling pathway - cell viability counter screen (AID 1346824). Further: nearly all actives have a fitted effect of over 50% in size. Summed up:
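SBE-bla HEK 293T cells were plated overnight at 37 C, then given compounds in DMSO plus TGF-beta1 (added as 0.25 ng/mL solution) for 5 hr. After the bla read, CellTiter-Glo was added to the same wells and luminescence read after 30 min at room temperature.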

Assay [8] in a line: qHTS assay to identify small molecule agonists of the TGF-beta/Smad signaling pathway (AID 1346859; active means well fitted activation curve with a large enough effect in the signal ratio in the repeat runs, not every such curve was filed as active; the % refers to the signal ratio; further: series mostly up to about 77 µM). Summed up: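 SBE-bla HEK293T cells plated overnight, then compound exposure for 5 h at 37 C. Beta-lactamase reporter read with LiveBLAzer B/G FRET substrate after 2 h at room temperature, fluorescence at 405 nm excitation, 460/530 nm emission.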
Assay [9] has as its target Thyrotropin-releasing hormone receptor (Homo sapiens) (UniProt P34981). The experiment in a line: qHTS assay to identify small molecule antagonists of the thyrotropin-releasing hormone receptor (TRHR) signaling pathway (AID 1346877; active means well fitted inhibition curve with a large enough effect in the repeat runs, not every such curve was filed as active; further: series mostly up to about 51 µM). The gist of the method:
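Following an 18 h incubation at 37 °C and a 2 h calcium dye load, TRHR-HEK293 cells were exposed to compound (5 min, room temperature) and challenged with TRH, 1 nM final.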

Assay [10] can be described thus: qHTS assay to identify small molecule agonists of the TGF-beta/Smad signaling pathway - cell viability counter screen (AID 1346829). Further: top concentration of the series differs between compounds; nearly all actives have a fitted effect of over 45% in size. The gist of the method: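 After overnight seating at 37 C and 5% CO2, reporter cells got compounds for 5 hr and FRET substrate for 2 hr; cell viability then came from CellTiter-Glo luminescence.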
On the % scale 0 is the no-effect control and ±100 the full control effect.

Sequence of Progesterone receptor (Homo sapiens) (P06401 whole entry, looked up): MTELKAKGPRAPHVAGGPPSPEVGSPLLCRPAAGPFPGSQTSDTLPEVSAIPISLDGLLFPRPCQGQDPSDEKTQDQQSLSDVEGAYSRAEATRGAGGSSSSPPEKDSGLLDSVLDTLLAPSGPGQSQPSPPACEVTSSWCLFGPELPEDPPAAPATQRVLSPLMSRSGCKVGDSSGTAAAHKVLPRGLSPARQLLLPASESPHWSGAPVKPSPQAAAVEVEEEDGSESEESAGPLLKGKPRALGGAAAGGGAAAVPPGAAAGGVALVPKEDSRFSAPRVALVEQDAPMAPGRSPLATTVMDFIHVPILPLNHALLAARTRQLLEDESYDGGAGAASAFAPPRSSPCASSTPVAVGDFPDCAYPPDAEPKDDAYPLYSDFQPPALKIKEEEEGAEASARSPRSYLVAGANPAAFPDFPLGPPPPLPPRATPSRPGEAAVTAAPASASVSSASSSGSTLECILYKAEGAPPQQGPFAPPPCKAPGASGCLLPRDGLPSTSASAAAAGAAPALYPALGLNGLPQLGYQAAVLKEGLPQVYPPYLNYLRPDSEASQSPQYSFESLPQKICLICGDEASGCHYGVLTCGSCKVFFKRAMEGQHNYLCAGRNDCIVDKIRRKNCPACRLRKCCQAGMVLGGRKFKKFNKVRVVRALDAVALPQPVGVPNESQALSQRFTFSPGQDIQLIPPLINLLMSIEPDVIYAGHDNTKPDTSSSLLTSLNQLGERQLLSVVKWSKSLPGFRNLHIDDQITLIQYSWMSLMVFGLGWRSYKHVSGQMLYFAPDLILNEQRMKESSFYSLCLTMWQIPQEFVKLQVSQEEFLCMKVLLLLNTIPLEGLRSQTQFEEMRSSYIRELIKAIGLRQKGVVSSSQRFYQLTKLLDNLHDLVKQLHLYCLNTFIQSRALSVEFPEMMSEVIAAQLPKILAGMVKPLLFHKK
Sequence of Thyrotropin receptor (Homo sapiens) (P16473 whole entry, looked up): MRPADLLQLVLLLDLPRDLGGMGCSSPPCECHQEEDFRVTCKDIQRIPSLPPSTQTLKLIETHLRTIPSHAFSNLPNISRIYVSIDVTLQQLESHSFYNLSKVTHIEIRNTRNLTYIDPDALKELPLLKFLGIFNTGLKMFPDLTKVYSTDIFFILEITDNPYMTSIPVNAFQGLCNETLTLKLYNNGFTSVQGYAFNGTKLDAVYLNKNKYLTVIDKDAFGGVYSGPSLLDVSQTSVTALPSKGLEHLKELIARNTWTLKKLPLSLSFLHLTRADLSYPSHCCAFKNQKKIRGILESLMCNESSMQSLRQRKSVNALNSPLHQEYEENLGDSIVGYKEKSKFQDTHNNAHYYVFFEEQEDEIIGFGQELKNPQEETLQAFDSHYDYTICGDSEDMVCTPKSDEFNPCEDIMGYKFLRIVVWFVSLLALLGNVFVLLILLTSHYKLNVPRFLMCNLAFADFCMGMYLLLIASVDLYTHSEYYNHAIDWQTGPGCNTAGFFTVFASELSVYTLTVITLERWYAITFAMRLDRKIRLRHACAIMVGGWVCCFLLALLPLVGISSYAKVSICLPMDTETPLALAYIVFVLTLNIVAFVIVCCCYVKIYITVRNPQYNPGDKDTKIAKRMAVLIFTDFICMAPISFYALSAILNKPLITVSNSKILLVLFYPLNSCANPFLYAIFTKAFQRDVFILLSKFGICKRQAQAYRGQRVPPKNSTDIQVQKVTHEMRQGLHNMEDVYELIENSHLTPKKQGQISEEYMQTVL
Sequence of Thyrotropin-releasing hormone receptor (Homo sapiens) (P34981 whole entry, looked up): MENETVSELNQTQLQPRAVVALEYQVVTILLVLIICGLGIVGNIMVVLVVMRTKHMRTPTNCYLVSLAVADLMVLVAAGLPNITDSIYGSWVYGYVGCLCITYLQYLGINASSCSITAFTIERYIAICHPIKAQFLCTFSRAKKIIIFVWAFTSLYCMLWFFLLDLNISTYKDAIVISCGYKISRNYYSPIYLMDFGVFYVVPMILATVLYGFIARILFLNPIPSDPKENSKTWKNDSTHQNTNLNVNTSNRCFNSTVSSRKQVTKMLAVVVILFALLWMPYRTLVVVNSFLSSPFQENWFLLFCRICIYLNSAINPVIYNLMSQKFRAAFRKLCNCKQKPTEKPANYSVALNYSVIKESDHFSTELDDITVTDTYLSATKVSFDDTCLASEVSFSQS

Consider `CC(=O)OCC1=C(C(=O)O)N2C(=O)[C@@H](N)[C@H]2SC1`, for which the results for the activity change, negative = inhibition in assay [1] and in assay [4] were 1.01% [at 19 µM] and 0.73% [at 18.9 µM], respectively. The activity change, negative = cytotoxicity in assay [2] was -2.84% [at 19 µM]; in assay [5], 2.66% [at 18.9 µM]; in assay [6] it was 3.69% [at 19 µM]. Further, the activation was 0.683% [at 19 µM] in assay [3] and -1.32% [at 15.8 µM] in assay [8]. The viability change, negative = cytotoxic in assay [7] was -0.755% [at 15.8 µM].

With `COc1ccc(C=O)cc1O`, the call in assay [1], in [7] and in assay [8] was inactive. For the same compound, the Potency result in [2], in assay [3], in [4], in assay [5], in assay [6] and in assay [9] was “inactive” in each case.

As for `Clc1nc(Cl)nc(Nc2ccccc2Cl)n1`, the outcome in assay [1], in [7] and in assay [8] was inactive. The Potency entry in [2], in assay [3], in assay [4], in assay [5], in assay [6] and in [10] was “inactive” throughout. Moreover, in [9], the Potency result was “inactive”.

As to `CCCOc1nn(C(=O)NS(=O)(=O)c2ccccc2C(=O)OC)c(=O)n1C`, the call in assay [1] was inactive. For the same compound, the Potency entry in assay [2], in assay [3], in assay [4], in assay [5], in assay [6] and in assay [10] was “inactive” each time.

As for `COP(=O)(OC)O/C(C)=C/C(=O)N(C)C`, the compound was called inactive in assay [1], in [7] and in [8]. The Potency result in assay [2], in [3], in assay [4], in assay [5], in assay [10] and in [9] was “inactive” each time.

As to `Cc1cc(OC(=O)N(C)C)nn1C(=O)N(C)C`, the call in assay [1] and in [7] was inactive. The Potency result in assay [2], in assay [3], in assay [4], in assay [5], in [6] and in assay [10] was “inactive” each time. The Potency result in [9] was “inactive”.

Turning to `CC(C)(C)NC[C@H](O)c1ccc(O)cc1Cl`, the call in [1], in assay [7] and in assay [8] was inactive. Further, the Potency result in assay [2], in assay [3], in assay [4], in assay [5], in [6] and in [9] was “inactive” each time.

Turning to `CC1N=C(N)OC1c1ccccc1` (centres undefined), the outcome in assay [1], in [7] and in assay [8] was inactive. Further, the Potency result in [2], in [3], in assay [4], in assay [6] and in assay [9] was “inactive” throughout. In assay [5], the Potency is 37.7 µM (active).

Take `CCC1(c2ccccc2)C(=O)N(COC)C(=O)N(COC)C1=O`: the outcome in assay [1], in [7] and in assay [8] was inactive. In addition, the Potency result in assay [2], in [3], in assay [4], in assay [5], in [6] and in assay [10] was “inactive” throughout. The Potency entry in assay [9] was “inactive”.

As to `O=CCCl`, the result in assay [1] and in assay [8] was inactive. In addition, the Potency entry in assay [2], in assay [3], in assay [4], in assay [5], in assay [6] and in assay [10] was “inactive” throughout. Also, the Potency result in [9] is “inactive”.

For `O=C(NC(=O)c1c(F)cccc1F)Nc1cc(Cl)c(F)c(Cl)c1F`, the compound was called inactive in [1] and in assay [8]. The Potency entry in assay [2], in [3], in assay [4], in assay [5], in assay [6] and in [10] was “inactive” each time. The Potency entry in assay [9] is “inactive”.

In the case of `C(COCC1CO1)OCC1CO1` (centres undefined), the outcome in assay [1] and in [8] was inactive. For the same compound, the Potency result in [2], in [3], in [4], in [5], in [6] and in assay [10] was “inactive” each time. Further, the Potency entry in [9] was “inactive”.

For `CCCOC(=O)c1cncn1C(C)c1ccccc1` (centres undefined), the compound was classed as inactive in [1], in assay [7] and in [8]. In addition, the Potency entry in assay [2], in assay [3], in assay [4], in [5], in assay [6] and in assay [10] was “inactive” throughout. In addition, the Potency entry in [9] was “inactive”.

With `CCC1(c2cccc(O)c2)CCCCN(C)C1` (centres undefined), the outcome in [1] and in assay [7] was inactive. Also, the Potency result in assay [2], in [3], in assay [4], in [5], in assay [6] and in assay [9] was “inactive” in each case.

Regarding `c1cncc([C@@H]2CCCCN2)c1`, the call in assay [1] and in [7] was inactive. In addition, the Potency entry in assay [2], in assay [3], in assay [4], in assay [5], in assay [6] and in [10] was “inactive” each time. Also, the Potency result in [9] is “inactive”.

Regarding `ClCCN1CCCC1`, the compound was called inactive in assay [1], in [7] and in assay [8]. In addition, the Potency result in assay [2], in assay [3], in assay [4], in [5] and in [10] was “inactive” throughout.

Turning to `CCOC(=O)COc1ccc(Cl)cc1Cl`, the result in [1] and in [7] was inactive. Further, the Potency entry in assay [2], in assay [3], in assay [4], in assay [5], in assay [6] and in assay [10] was “inactive” each time. Also, the Potency result in [9] is “inactive”.

`CCOC(=O)C(SP(=S)(OC)OC)c1ccccc1` (centres undefined): the compound was called inactive in assay [1], in assay [7] and in [8]. The Potency entry in assay [2], in assay [3], in assay [5], in [6] and in [9] was “inactive” in each case. Further, in assay [4], the Potency is 48.6 µM (active).

In the case of `O=C(Cl)C(Cl)Cl`, the result in [1] and in [7] was inactive. The Potency result in assay [2], in [3], in assay [4], in assay [5], in assay [6] and in assay [10] was “inactive” in each case. In addition, the Potency result in assay [9] was “inactive”.

For `CN=CNc1ccc(C)cc1C`, the call in assay [1], in [7] and in [8] was inactive. Moreover, the Potency result in assay [2], in assay [3], in [4], in assay [5] and in [6] was “inactive” in each case.

For `CCC(CC)(CNC(=O)CCCO)c1cccc(OC)c1`, the compound was classed as inactive in assay [1], in [7] and in assay [8]. In addition, the Potency entry in [2], in assay [3], in assay [4], in assay [5], in [6] and in assay [10] was “inactive” in each case. Besides, the Potency result in [9] was “inactive”.

For the compound `CCc1ccc(C2CCNCC2)cc1`, the compound was called inactive in [1], in [7] and in [8]. Besides, the Potency result in assay [2], in assay [3], in [4], in assay [10] and in [9] was “inactive” in each case.

With `CC(C)NCC(O)c1ccc([N+](=O)[O-])cc1` (centres undefined), the compound was classed as inactive in assay [1], in assay [7] and in [8]. The Potency entry in [2], in assay [3], in [4], in assay [6], in assay [10] and in assay [9] was “inactive” in each case.

As to `Clc1cc2c(cc1Cl)Oc1cc(Cl)c(Cl)cc1O2`, in assay [1], the activity change, negative = inhibition is -3.4% [at 0.349 µM]. Besides, the activity change, negative = cytotoxicity in assay [2] was 0.532% [at 0.349 µM]; in assay [5] it was -11.1% [at 0.348 µM]; in assay [6], 4.69% [at 0.349 µM]; in assay [10], 9.06% [at 0.29 µM]. Besides, the activation was 2.35% [at 0.349 µM] in assay [3] and 2% [at 0.29 µM] in assay [8]. In assay [7], the viability change, negative = cytotoxic is -2.55% [at 0.29 µM]. Further, in assay [9], the activity, negative = inhibition was 2.75% [at 0.194 µM].

With `c1ccc2c(c1)CCNC2`, the result in assay [1], in [7] and in assay [8] was inactive. In addition, the Potency result in assay [2], in assay [3], in assay [5], in assay [6], in [10] and in assay [9] was “inactive” throughout.

With `C=CCc1cc(OC)c2c(c1)OCO2`, the call in [1], in [7] and in assay [8] was inactive. Also, the Potency result in assay [2], in assay [3], in assay [5], in assay [6], in assay [10] and in assay [9] was “inactive” throughout.

`CC(C)(N)Cc1ccccc1Cl`: the call in assay [1], in assay [7] and in assay [8] was inactive. Further, the Potency entry in assay [2], in assay [3], in assay [4], in [10] and in assay [9] was “inactive” each time.
